Screening data: PubChem, National Center for Advancing Translational Sciences (NCATS)
Rows were chosen to be rich in hits. Some 2.4% of all compounds tested hit in one or more screens of this group.
Cruzain inh Det: cruzain (T. cruzi) inhibition with detergent; P25779; purified cruzain, Z-FR-AMC fluorescence, 0.01% Triton; Potency, µM, for the others: max response, negative = inhibition, usual class: inhibitors; actives 0.43% (n = 200,000);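 further: plate controls were neutral wells for no effect and buffer without enzyme for full effect; nearly all actives have a fitted effect of over 40% in size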
Target sequence (P25779 123-467 limits assumed): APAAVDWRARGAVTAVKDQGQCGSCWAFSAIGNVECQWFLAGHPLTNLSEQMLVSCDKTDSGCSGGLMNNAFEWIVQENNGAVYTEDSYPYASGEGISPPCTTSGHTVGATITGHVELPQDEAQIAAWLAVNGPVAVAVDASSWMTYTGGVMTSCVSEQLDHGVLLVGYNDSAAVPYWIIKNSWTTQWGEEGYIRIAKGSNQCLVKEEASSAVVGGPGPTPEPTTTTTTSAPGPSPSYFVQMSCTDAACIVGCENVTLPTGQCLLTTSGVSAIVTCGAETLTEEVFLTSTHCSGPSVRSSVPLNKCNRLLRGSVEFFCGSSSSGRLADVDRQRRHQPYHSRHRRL
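Enzyme 1.5 nM, Z-FR-AMC 2 uM, NaOAc 100 mM pH 5.5, DTT 5 mM, Triton X-100 0.01%; 15 min RT compound preincubation; kinetic ex360/em450, 60 s delta.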
Cruzain inh noDet: blocks cruzain activity in detergent-free assay; actives 2.3% (n = 200,000); Potency, µM, without a hit: max response, negative = inhibition, actives largely listed as inhibitors; purified cruzain, Z-FR-AMC fluorescence, no detergent; P25779; AID 1476;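 further: plate controls were enzyme without inhibitor for no effect and buffer without enzyme for full effect; nearly all actives have a fitted effect of over 40% in size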
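Purified cruzain at 1.5 nM, pre-incubated 15 min with compound at room temperature in 100 mM sodium acetate pH 5.5, 5 mM DTT, 0.00005% Triton X-100. Reaction started with 2 uM Z-FR-AMC; AMC fluorescence increase over 60 s gives rate.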
* marks the source's active call; other numbers are inactive results; u = inconclusive. The call rests on the fitted dose curve; in most records, active means well fitted curve in the direction sought with a large enough effect; inconclusive means small, poorly fitted or top-dose-only effect, or another doubt; inactive means no such curve, though single readings can be large; an effect the other way counts as inactive or inconclusive. Potency means the concentration at half of the fitted maximal effect.

SMILES	Cruzain inh Det	Cruzain inh noDet
CC1=C(C(=O)Nc2ccccc2)C(c2ccco2)C(C#N)=C(SCc2ccccc2)N1 (stereo unspecified)	-5.4%	20µM*
CC(=O)c1c(C)[nH]c(C(=O)OCC(=O)Nc2cc(S(=O)(=O)N3CCCC3)ccc2Cl)c1C	-4.7%	-1.6%
Oc1nc(Nc2cccc(Cl)c2)sc1/C=C1\C=Nc2ccccc21	-3.2%	u
CCc1ccccc1N(C)C(=O)c1cn(CC(C)C)c(=O)c2cc(OC)c(OC)cc12	-3.6%	u
Cc1ccc(/C=C(\C#N)c2nn(-c3ccccc3)c(N)c2C#N)cc1	-7.8%	1.0%
CC(C)NC(=O)Cn1ccc2cc(S(=O)(=O)N3CCCCCC3)ccc21	-4.7%	22.2%
Cc1cc(C(=O)CSc2nnc(-c3ccccc3)o2)c(C)n1CC1COc2ccccc2O1 (stereo unspecified)	5.0%	20µM*
COc1cccc(NC(=O)CSc2nc3ccc(NC(=O)c4cccs4)cc3s2)c1	-3.6%	u
CCOC(=O)C1=C(C)Nc2sc(C(=O)c3ccc(OC)cc3)c(N)c2C1c1ccc(C(=O)OC)cc1 (stereo unspecified)	-3.4%	31.6µM*
CCOC(=O)C1=C(N)n2c(s/c(=C\c3cccnc3)c2=O)=C(C(=O)OCC)C1c1cccnc1 (stereo unspecified)	-1.5%	u
O=C(Nc1ccc(Br)cc1)c1ccc(F)c(S(=O)(=O)N2CCc3ccccc32)c1	0.4%	u
O=c1c(CCc2ccccc2)nc2cncnc2n1-c1ccccc1	-8.6%	-1.8%
c1ccc(CCc2cccnc2)nc1	-1.3%	-4.4%
O=S(=O)(Nc1ncnc2sc3c(c12)CCC3)c1ccc2ccccc2c1	-4.6%	31.6µM*
COc1ccc(OC)c(NS(=O)(=O)Cc2ccccc2)c1	-2.1%	31.6µM*
Cc1ccc(CN2CCSc3ccc(C(=O)NCCc4ccccc4)cc32)cc1	-11.5%	-27.8%
Cc1sc(N/N=C/C=C/c2ccccc2)nc1-c1ccccc1	-0.4%	7.94µM*
Cc1cc(C(=O)COc2ccc(C#N)cc2)c(C)n1-c1ccc2c(c1)OCO2	-1.8%	25.1µM*
CC(C)CSc1nnc2c(n1)[nH]c1ccccc12	-1.3%	-26.3%
N#Cc1c(NC2CCCCC2)nc(-c2ccco2)c2c1CCCC2	15.8µM*	25.1µM*
C=CCNc1ncnc2c1[nH]c1ccc(Cl)cc12	u	12.6µM*
Cc1ccc(C(=O)C(OC(=O)CN2C(=O)c3ccccc3C2=O)c2ccccc2)cc1 (stereo unspecified)	2.9%	u
CCOc1ccc(CNC(=O)c2cc3c(=O)n(Cc4cccs4)ccc3nc2C)cc1	-2.4%	u
CCOC(=O)c1[nH]c2ccccc2c1NC(=O)c1ccccc1OC	-8.3%	3.6%
CC1(C)CCC(C)(C)c2cc(C(=O)Nc3ccc(C(=O)O)cc3)ccc21	2.2%	-10.4%
SMILES	Cruzain inh Det	Cruzain inh noDet
CC(C)CNC(=O)COC(=O)c1ccc([N+](=O)[O-])cc1Cl	0.4%	-10.1%
O=C(NCc1ccccc1Cl)c1ccc(-n2cnc3cccnc32)cc1	-11.0%	-6.4%
COc1ccc(CCNC(=O)CCn2c(=O)c3ccccc3n(Cc3ccccc3F)c2=O)cc1OC	-0.6%	-12.9%
Oc1c(Br)cc2oc3c(c2c1CNCc1ccccc1)CCCC3	-7.8%	31.6µM*
Cc1cccc(C)c1NC(=O)CSc1nnc(-c2ccco2)c(-c2ccco2)n1	u	-18.2%
Cc1cc(-c2csc(NC(=O)c3ccc(C#N)cc3)n2)c(C)n1Cc1ccco1	-3.2%	7.94µM*
O=c1cc(CSc2nnnn2-c2ccccc2)nc2scc(-c3ccccc3)n12	-3.2%	25.1µM*
COc1ccc(C(=O)NCC(c2ccc3c(c2)OCO3)N2CCN(c3ccccc3F)CC2)cc1 (stereo unspecified)	-3.9%	-9.2%
N#Cc1c2c(c(-c3ccco3)[nH]c1=O)CCCC2	-6.9%	-18.3%
C/C(=N\Nc1nc(-c2ccccc2)cs1)c1cccs1	u	7.94µM*
COc1ccc(-c2csc3nc(-c4cccnc4)nc(Cl)c23)cc1OC	12.6µM*	-13.3%
COc1cn(CC(=O)Nc2ccccc2)c(CN2CCCCC2)cc1=O	1.8%	13.9%
CCOc1ccc2c(c1)nc(SCC(=O)c1ccc(Br)s1)n2C	4.0%	25.1µM*
O=C(c1ccccc1)N1CCc2cc(CNS(=O)(=O)c3ccccc3Cl)ccc21	0.7%	-6.2%
COc1cccc(CNC(=O)c2ccc3c(c2)c(C)c(C)n3Cc2ccccc2)c1	1.0%	u
CCc1ccc(NCCC(=O)c2ccc(Br)cc2)cc1	-5.4%	1.4%
COc1ccccc1NC(=O)C1=C(C)NC(SCC(=O)c2ccc(C)cc2)=C(C#N)C1c1ccco1 (stereo unspecified)	-9.9%	12.6µM*
COc1ccc(N2C(=O)CC(Nc3ccc(C)cc3)C2=O)cc1 (stereo unspecified)	3.8%	u
Cc1ccc(S(=O)(=O)NC(=O)Nc2ccccc2F)cc1	-2.5%	3.8%
CSc1ccc(C2C(C#N)=C(N)N(c3ccccc3)C3=C2C(=O)CCC3)cc1 (stereo unspecified)	-8.9%	15.8µM*
CCC(Nc1ccc(-c2nc(-c3ccco3)no2)cc1[N+](=O)[O-])c1ccccc1 (stereo unspecified)	-9.2%	u
COc1ccc(C(=O)C(OC(=O)CNC(=O)c2ccco2)c2ccccc2)cc1 (stereo unspecified)	3.98µM*	3.16µM*
O=C(NCc1ccccc1)C(=O)Nc1c2c(nn1-c1ccc(F)cc1)CSC2	-0.5%	20µM*
COc1ccc(NCc2cc3cc4c(cc3n(CC(=O)Nc3cc(C)cc(C)c3)c2=O)OCO4)cc1	-5.0%	u
Cc1cc(C(=O)CSc2nnc(N)s2)c(C)n1CCc1ccc(Cl)cc1	-1.1%	u
SMILES	Cruzain inh Det	Cruzain inh noDet
CCOC(=O)c1c(NC(C)=O)sc2c(O)cccc12	-4.3%	3.0%
CCc1cccc(C)c1NC(=O)COC(=O)c1c2c(nc3ccccc13)/C(=C\c1cccs1)CCC2	0.3%	7.94µM*
CC(C)c1ccc(-c2noc(SCC(=O)N3CCCCC3)n2)cc1	0.1%	10.6%
COC(=O)C1=NN(c2ccccc2)C2(S1)SC(C(C)=O)=C(C)N2c1ccccc1 (stereo unspecified)	0.4%	1.8%
CC(=O)Nc1ccc(NS(=O)(=O)c2c(C(=O)N3CCCCCC3)c(C)n(C)c2C)cc1	-2.3%	-9.4%
O=C(Nc1ccccc1N1CCCC1)c1cccc(-c2cc3ccccc3oc2=O)c1	-3.6%	25.1µM*
COCCN1CCn2c(nc3cc(NC(=O)c4cccs4)ccc32)C1	4.9%	3.4%
O=C1/C(=C/c2ccc(N3CCCC3)cc2)NC(=S)N1C1CC1	-5.3%	4.2%
Cc1ccc(C(=O)c2sc(Nc3ccccc3F)c(S(=O)(=O)c3ccccc3)c2N)c(C)c1	-2.6%	6.31µM*
COc1cc(OC)cc(C(=O)NCC(=O)OCC(=O)NC(C)(C)C)c1	-1.2%	2.4%
CC(=O)Nc1ccc(NC(=O)c2ccc(COc3ccc4c(C)cc(=O)oc4c3)cc2)cc1	-4.1%	-14.7%
CC(C)(C)c1ccc(C(=O)NC(Cc2c[nH]c3ccccc23)C(=O)OCC(=O)c2ccccc2)cc1 (stereo unspecified)	-8.8%	u
CCOC(=O)c1cc2cc3ccccc3cc2[nH]1	-5.9%	25.1µM*
Cc1cc(C(=O)CSc2nnc(N)s2)c(C)n1CCc1ccc(F)cc1	3.4%	15.8µM*
COCCNC(=O)c1c(NC(=O)Cc2coc3cc(C)ccc23)sc2c1CCCC2	-9.9%	19.5%
Cc1ccc(CNC(=O)Cn2c3ncccc3c(=O)n2-c2ccc(C)cc2)cc1	-11.4%	4.9%
Cc1cc(C)n(C(C)CC(=O)Nc2ccc(C)c(N(C)C)c2)n1 (stereo unspecified)	-1.4%	7.6%
O=C(Nc1ccc(N2CCCC2)cc1)c1ccc([N+](=O)[O-])cc1Cl	-0.4%	10µM*
Cc1cccc(NC(=O)CSc2nnc(NC(=O)CN3CCCCC3)s2)c1	-3.9%	-13.9%
